HCV inhibitor: qHTS Assay for Inhibitors of Hepatitis C Virus (HCV); Potency, µM (titrated, usually from 41.8 µM), for the others: at the top dose activity change, negative = inhibition, most hits filed as inhibitors; Huh7.5.1 HCVcc-Cre infection, luciferase reporter, 44 h; 340,000 tested, 3.4% active; also: potency is read from the fitted curve at half-maximal effect; % is scaled to controls: 0 for no effect and ±100 for the full control effect
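Cells (1,000/well) were plated 4 h before compound, then infected with HCVcc-Cre virus (~0.5 moi). After 44 h further culture, infection was read as luciferase luminescence following a 15 min substrate incubation at room temperature.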
Pf growth 96h: Primary qHTS for delayed death inhibitors of the malarial parasite plastid, 96 hour incubation; AID 504834, 2011; Potency, µM (highest dose often 28.7 µM), without a hit: at the highest dose activity change, negative = inhibition, actives largely listed as inhibitors; P. falciparum luciferase reporter growth, 96 h; 320,000 tested, 6.9% active; also: potency is read from the fitted curve at half-maximal effect; % is scaled to controls: 0 for no effect and ±100 for the full control effect
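Plates of compound plus infected erythrocytes (2% hematocrit, 0.05% parasitemia final) incubate 96 hours, 37 C, 5% CO2. Detection reagent added; reduced luminescence from the parasites' luciferase reporter flags inhibition.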
HCMV antiviral: qHTS Assay for inhibitors of the human cytomegalovirus (HCMV); HFF cells, HCMV-luciferase reporter, 72 h; hits give low values; activity change, negative = inhibition, % at 57.5 µM; AID 1259415, 2018; 410,000 tested, 4.5% active; in the data active = activity change below about -60%; inconclusive = no clear call, values can overlap the other calls; inactive = above about -39%; also: % is scaled to controls: 0 for no effect and ±100 for the full control effect
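Cell-based, HFFs, 1000 cells/well, 16 h 37C; cpds in DMSO + HCMV-luc, MOI 1 PFU/cell; 72 h 37C; OneGlo luminescence after 5 min RT; norm. to buffer vs Salinomycin 10uM.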
Pf growth 48h: Primary qHTS for delayed death inhibitors of the malarial parasite plastid, 48 hour incubation; P. falciparum luciferase growth in erythrocytes, 48 h; Potency, µM (titrated, usually from 28.7 µM), without a hit: top-dose activity change, negative = inhibition, hits mostly inhibitors; 310,000 tested, 5.9% active; also: potency is read from the fitted curve at half-maximal effect; % is scaled to controls: 0 for no effect and ±100 for the full control effect
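Erythrocytes infected with P. falciparum carrying an integrated firefly luciferase reporter (2% hematocrit, 0.1% parasitemia final) were exposed to compounds in RPMI 1640 with 0.5% Albumax at 37 C, 5% CO2. Growth inhibition was scored as reduced luminescence.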
Shiga inhibitor: A qHTS for Small Molecule Inhibitors of Shiga Toxin. 290,000 tested, 9.2% active. inhibition, % at 38.7 µM. Vero cells, Shiga toxin protein synthesis inhibition reporter; in the data active = inhibition mostly above about 28%, no sharp cut-off; inactive = mostly below about 43%; also: 0% is about no effect
CHX counter: Cycloheximide Counterscreen for Small Molecule Inhibitors of Shiga Toxin. cell reporter, cycloheximide protein synthesis inhibition counterscreen. max response, %. 300,000 tested, 12% active; in the data active = max response mostly above about 13%, no sharp cut-off; inactive = mostly below about 14%; also: read at 38.3 µM for the half of the compounds with a filed dose; 0% is about no effect
* = called active by the depositor; ? = inconclusive; nt = not tested or not shown; ! = not active in a repeat; [ ] = another dose, or the depositor's remark. This is a sample that favours compounds with a hit; in the whole collection about 21% have one here. Unless noted, calls follow the shape of the dose curve; as a rule, active = well fitted inhibition curve with a large enough effect; inconclusive = small, poorly fitted or top-dose-only effect, or another doubt; inactive = no such curve, though single readings can be large or run the other way.

SMILES | HCV inhibitor | Pf growth 96h | HCMV antiviral | Pf growth 48h | Shiga inhibitor | CHX counter
COc1ccc(-n2c(SCC(=O)Nc3nc(C)cs3)nnc2-c2ccoc2C)cc1 | -18% | 3% | -29 | 5.9µM* | 13 | 0
Fc1ccc(CSc2ccc(-c3ccco3)nn2)cc1 | -3% | 53% | 21 | 199% | 33* | 19*
CC(C)(C)c1ccc(OCc2nnc(-c3ccccc3)o2)cc1 | nt | nt | 48 | nt | nt | nt
CC(=O)Nc1ccc(NC(=O)c2csc([C@H]3C[C@H](O)[C@@H](CO)O3)n2)cc1 | nt | nt | -1 | nt | nt | nt
Cc1oc(-c2ccccc2Cl)nc1CS(=O)CC(=O)N1CCN(c2ccccc2)CC1 (stereo not drawn) | ? | ? | -25 | 4% | -2 | 1
Cc1ccc(C(=O)N2CCC3(CC2)Oc2ccc(F)cc2C(=O)C32CC(c3ccccc3)=NO2)s1 (stereo not drawn) | -3% | 10µM* | -14 | ? | -2 | -3
CC(CC(=O)N1CCN(c2ccccc2)CC1)S(=O)(=O)c1ccc2c(c1)NC(=O)CO2 (stereo not drawn) | ? | 5.9µM* | ? | -5% | -6 | 2
CC(Sc1nc(C(C)(C)C)cc(-c2ccccc2)c1C#N)C(=O)Nc1ccccc1 (stereo not drawn) | -25% | ? | -64* | 0% | -1 | -4
CCOC(=O)C1CCN(S(=O)(=O)c2ccc3c(c2)CC(=O)N3C)CC1 | 3% | -6% | -5 | 2.1µM* | -7 | -3
Cc1c(C(=O)N(Cc2ccc(N(C)C)cc2)CC2CCCO2)oc2ccc(Cl)cc12 (stereo not drawn) | nt | nt | 42 | nt | nt | nt
CCOC(=O)C(C)Oc1ccc2c(-c3cccc([N+](=O)[O-])c3)cc(=O)oc2c1 (stereo not drawn) | ? | 55% | 2 | 11% | -17 | -6
Cc1ccc(Cc2nc(-c3cccnc3)no2)cc1 | 1% | -25% | 4 | 41% | 111* | 34*
O=C(NNC(=O)c1ccccc1O)c1ccco1 | -2% | -29% | -36 | 250% | 97* | 27*
Nc1ccc(-c2nc3ccc(C(=O)O)cc3s2)cc1 | 13% | 31% | -85* | -55% | -20 | -8
Cc1ccc(C(=O)Cn2c(=N)n(CCN3CCOCC3)c3ccccc32)cc1 | -18% | ? | 72 | 9.3µM* | nt | nt
Nc1[nH]c(N=NC(=O)c2ccc(F)cc2)c2ccccc12 | -6% | ? | 25 | -21% | 121* | 91*
CC(=O)Nc1cccc(NC(=O)CSc2nc(=O)n(CCCN3CCOCC3)c3c2CCC3)c1 | 19% | 10% | 5 | -7% | nt | nt
CCN(CC)C(=O)C1=C(C)N(Cc2ccc(C(C)(C)C)cc2)C(=O)C(CC(=O)NC2CCCC2)C1 (stereo not drawn) | nt | nt | 39 | nt | nt | nt
O=C(Nc1ccc(Oc2cccnc2)nc1)c1ccc(C(F)(F)F)cc1 | 2.2µM* | ? | -72* | ? | 19 | 17
O=C(Nc1ccc(Cl)cc1)N(Cc1cccs1)Cc1cccs1 | ? | ? | 39 | ? | 45* | 14*
CC(CC(=O)Nc1nc2ccccc2[nH]1)c1ccccc1 (stereo not drawn) | ? | nt | -2 | 99% | 84* | 46*
COc1ccc(C(=O)CSc2nc(C(C)(C)C)nc3ccccc23)cc1 | 4µM* | -24% | ? | ? | -4 | 6
O=C(N/N=C/c1cc([N+](=O)[O-])ccc1O)c1cccc2cc[nH]c12 | ? | 3.7µM* | -80* | ? | 31* | 33*
O=C(c1cc2sccc2n1Cc1ccccc1)N1CCc2ccccc21 | ? | ? | -16 | ? | 30 | -4
CON(C)c1nc(Oc2ccc(=O)[nH]n2)nc(N(C)C)n1 | 8% | nt | 39 | 9% | 4 | -2
SMILES | HCV inhibitor | Pf growth 96h | HCMV antiviral | Pf growth 48h | Shiga inhibitor | CHX counter
O=C(NC1CCSc2ccccc21)c1cccc(Cl)c1 (stereo not drawn) | -14% | 15µM* | -13 | ? | -16 | 1
O=C(/C=C/Nc1cccc([N+](=O)[O-])c1)c1ccco1 | ? | nt | 107 | nt | nt | nt
CN(CC(=O)Nc1c(Cl)cccc1Cl)C(=O)Cn1[nH]c(=O)c2ccccc2c1=O | 20% | ? | -5 | ? | nt | nt
O=C(O)C(Oc1ccc2cc(-c3ccc(Cl)cc3)c(=O)oc2c1)c1ccccc1 (stereo not drawn) | 7% | 268% | 0 | 9% | -4 | -3
Cc1ccc(-c2nc3c4ccccc4[nH]c(=O)n3n2)cc1 | nt | nt | 78 | nt | nt | nt
COC(=O)c1sccc1NC(=O)Nc1ccc(Cl)c(Cl)c1 | ? | ? | -71* | 94% | 23 | 27*
O=[N+]([O-])c1ccc(O)c2ncccc12 | ? | 9.5µM* | -99* | 13µM* | -4 | -2
c1ccc(-n2ncc3c(NCCCN4CCOCC4)ncnc32)cc1 | -16% | ? | 167 | 91% | 148* | 34*
Cc1[nH][nH]c(=O)c1C(c1ccc(-c2cccc(C(=O)O)c2)o1)c1c(C)[nH][nH]c1=O | -3% | 0% | 28 | 14% | 74* | 58*
CN(C)c1ccc(NC(=O)Nc2ccc3c(c2)c(=O)n(C)n3Cc2ccccc2)cc1 | nt | nt | -30 | nt | nt | nt
Cc1nnc(N2CCC(C(=O)NC3CCCCC3)CC2)c2nn(-c3ccc(Cl)cc3)c(C)c12 | nt | nt | -3 | nt | nt | nt
O=C(CN1CCN(c2cccc(Cl)c2)CC1)Nc1ccc([N+](=O)[O-])cc1C(=O)Nc1ccccc1F | ? | 31% | 14 | ? | -14 | 1
CCCN1[C@@H]2c3cccc(=O)n3C[C@H]1[C@H](CO)[C@H]2C(=O)NC1Cc2ccccc2C1 | nt | nt | -10 | nt | nt | nt
O=C(Nc1cccc(C(=O)NC2CC2)c1)c1ccc(Cl)c(S(=O)(=O)N2CCOCC2)c1 | ? | 13µM* | -22 | ? | nt | nt
O=C(OCc1ccccc1)N1CCc2ccccc21 | -12% | ? | 95 | 212% | 82* | 43*
CCCCn1nnnc1SCC(=O)NC1CCCCC1 | 9% | 68% | -99* | -1% | -4 | 8
O=C(CN1CCC(NC(=O)Cc2ccccc2)CC1)Nc1cccc2ccccc12 | -12% | 8.3µM* | 13 | ? | -19 | -4
O=C(NCc1ccccc1)C(=O)NCC(c1ccc2c(c1)OCO2)N1CCOCC1 (stereo not drawn) | nt | nt | -35 | nt | nt | nt
O=C1NC(=S)N/C1=C/c1cccn1-c1ccc([N+](=O)[O-])cc1 | -25% | -17% | -8 | -12% | -8 | -1
O=C(NC1CCCCCC1)C(=S)NC1CCCCC1 | 25% | -11% | 35 | 63% | 18 | 10
CCOC(=O)COc1ccccc1C1Nc2ccccc2C(=O)N1c1cccc(Cl)c1 (stereo not drawn) | -11% | 25% | ? | ? | 66* | 36*
COC(=O)c1sccc1S(=O)(=O)N(CC(=O)Nc1ccc(C)cc1)c1ccccc1 | nt | nt | 31 | nt | nt | nt
CC(C)(COP(=O)(O)OP(=O)(O)OC[C@H]1O[C@@H](n2cnc3c(N)ncnc32)[C@H](O)[C@@H]1OP(=O)(O)O)C(O)C(=O)NCCC(=O)NCCS (stereo partly drawn) | nt | 83% | nt | 31% | nt | nt
